Drawing on PubChem BioAssay (NCI), this text covers growth for 33 compounds.

“And” between values parts separate entries of the source, which are not always exact repeats. Equal entries are not always repeated. About 83,000 compounds went through this panel and 20% of them were active in at least one assay; those are over-represented in the sample as a whole.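 Compound tested at a single concentration for 48 hours in 96-well plates; a percent growth value below 10 was scored as active.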 The source made the active and inactive calls.

This assay relates to MDA-MB-468 breast. Nature of the assay: NCI-60 one-dose screen, 48 h (100 = growth as untreated, 0 = no growth, -100 = all killed). The conditions noted are these: 10 µM unless noted.
For the compound `O/N=C1\CCC2CCCCC2C1` (stereo not drawn), the growth is 105% (inactive).
The result for `CN1CCN(c2ccc3cc(-c4nc5ccccc5[nH]4)c(=O)oc3c2)CC1` reads 68.3% (inactive); that for `CCCCCCCC(=O)Nc1nc2[nH]c(CN3CCN(Cc4cccc(I)c4)CC3)c(CN3CCN(Cc4cccc(I)c4)CC3)c2c(=O)[nH]1`, -85.6% (active).
Turning to `c1ccc(C2Cc3ccccc3C2=NC2CCCCC2)cc1` (stereo not drawn), the growth was 111% (inactive).
For the compound `O=C(Nc1ccc(-n2ccc3c(NC(=O)c4ccccc4)ncnc32)cc1)c1cccc(C(F)(F)F)c1`, the growth is 58.6% (inactive).
The result for `CC(=O)c1cc(C(=O)N2c3ccccc3Sc3ccccc32)n2ccc3ccccc3c12` reads 43.4% (inactive).
The value for `CC1CC2Oc3ccc(Cl)cc3C(=O)N2O1` (stereo not drawn) was 94.5% (inactive); that for `CC1(C)[C@@H](O[C@@H]2OC[C@@H](O[C@@H]3O[C@H](CO)[C@@H](O)[C@H](O)[C@H]3O[C@@H]3OC[C@@H](O)[C@H](O)[C@H]3O)[C@H](O)[C@H]2O[C@@H]2O[C@H](CO)[C@@H](O)[C@H](O)[C@H]2O)CC[C@]2(C)[C@H]3CC[C@]45OC[C@@]6(CC[C@](C)(C=O)C[C@H]64)[C@H](O)C[C@@]5(C)[C@]3(C)CC[C@@H]12` was -71.2% (active); that for `FC(F)(F)c1cc(Nc2ccc3cc(OCCCN4CCOCC4)ccc3n2)ccc1Cl` was 31.1% (inactive).
The result for `COC(=O)Nc1nc2ccc(C(=O)c3ccc(N(C)C4COC4)cc3)cc2[nH]1` reads -8.89% (active).
Regarding `Cc1ccccc1NC(=O)N/C(N)=N/c1nc(-c2cccc([N+](=O)[O-])c2)cs1`, the growth is 6.27% (active).
As to `C=CC(=O)N1CC2(CC(n3nc(-c4ccc(Oc5ccccc5)cc4)c4c(N)ncnc43)C2)C1`, the growth was -8.12% (active).
`Nc1nc2c(s1)CCc1cn(S(=O)(=O)c3ccccc3)cc1-2`: the growth is 83.2% (inactive).
The result for `COc1cc2c(cc1NC(=O)C(F)(F)F)-c1ccc(NC(=O)C(F)(F)F)cc1C2` reads 58% (inactive); that for `OC(CC(c1ccccc1)c1cccc2ccccc12)(c1ccccc1)c1ccccc1` (stereo not drawn), 86.3% (inactive) and 84.5% (inactive).
Turning to `CNCc1cccc2c1OCCOCCOCCN(C)S(=O)(=O)c1ccc(cc1)-c1cnc(N)c(n1)C(=O)N2`, the growth is 68.5% (inactive).
Regarding `CCCNC(=S)N/N=C(\C)c1ccccn1`, the growth is -26.3% (active).
For `O=c1c2c(=NCCN3CCCC3)cc3c(=O)n(CCCN4CCOCC4)c(=O)c4c(-c5ccc(CN6CCCC6)cc5)cc(c(O)n1CCCN1CCOCC1)c2c4-3`, the growth was -58.1% (active).
The value for `C=C(NC(=O)C(=C)NC(=O)c1csc(C2=NC3c4csc(n4)C4NC(=O)c5csc(n5)C(C(C)(O)C(C)O)NC(=O)C5CSC(=N5)C(=CC)NC(=O)C(C(C)O)NC(=O)c5csc(n5)C3(CC2)NC(=O)C(C)NC(=O)C(=C)NC(=O)C(C)NC(=O)C(C(C)CC)NC2C=Cc3c(C(C)O)cc(nc3C2O)C(=O)OC4C)n1)C(N)=O` (stereo not drawn) was -55.6% (active); that for `O=C(O)c1ccccc1Oc1cc(-c2ccco2)nc(OCCN2CCOCC2)n1` was 105% (inactive); that for `Clc1cccc(C2Cc3cnccc3-c3[nH]c4ccncc4c32)c1` (stereo not drawn) was 5.96% (active).
The result for `CCOc1ccccc1C(=O)OCC(=O)Nc1cccc(S(=O)(=O)N(C)C)c1` reads 84.7% (inactive); that for `CCCCC1=C(P(=O)(O)O)N[C@H](C(=O)O)CS1`, 89.1% (inactive); that for `CCN(CC)CCCC(C)Nc1c(C)cnc2cc(Cl)c(C)cc12` (stereo not drawn), 99.7% (inactive).
`CCc1nc2cc(/C=C/C(=O)NO)ccc2c(=O)n1CCc1ccc(F)cc1`: the growth was -11.6% (active).
The value for `CCOc1cc(-c2ccc[nH]2)[nH]c1/C=C1\N=C(C)C(C(=O)OC)=C1C` was -86.9% (active).
For the compound `O=c1c2ccccc2n2cnc3ccc(Cl)c1c32`, the growth is 79.1% (inactive).
On to `O=C(/C=C/c1cccc(O)c1)c1ccc(O)cc1`, for which the growth was 40.9% (inactive).
For the compound `C#C[C@]1(O)CC[C@H]2[C@@H]3CC=C4c5nc(Nc6ncccn6)sc5CC[C@]4(C)[C@H]3CC[C@@]21C`, the growth is 75.5% (inactive).
For `O=C(N/N=C/c1cc(Cl)ccc1O)c1ccccc1Nc1ccnc(C(F)(F)F)c1`, the growth was 12.8% (inactive).
On to `COc1ccc2c(c1)N(CCO)C1=C(C(=O)OC1)C2c1cccc(F)c1` (stereo not drawn), for which the growth was 7.89% (active).
The result for `Cc1ccc(S(=O)(=O)O)c(C)c1` reads 107% (inactive).
The result for `C/C(=C(/C)C1CC1CCN(C(=O)c1ccccn1)S(=O)(=O)c1ccc(C)cc1)C1CCCCC1` (stereo not drawn) reads 75.7% (inactive).
